Test [1] addresses human Adenosine A1 Receptor (AdoRA1), ADORA1 (gene 134) (UniProt P30542). The experiment in a line: NVS_GPCR_hAdoRA1: NovaScreen (NVS) G Protein-Coupled Receptor Assay for human Adenosine A1 Receptor (AdoRA1) (AID 2283254). Put shortly: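 Radioligand competition binding on human cortical membranes, 1 h after compound addition; bound radioactivity read by filtration and scintillation counting. Loss of signal versus DMSO baseline scored as displacement; primary screen duplicate at 25 uM, actives retested in concentration series.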

The target of test [2] is human Androgen Receptor (AR), AR (gene 367) (UniProt P10275). The experiment in a line: NVS_NR_hAR: NovaScreen (NVS) Nuclear Receptor Binding Assay for human Androgen Receptor (AR) (AID 2283332). Put shortly:
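Radioligand competitive binding, scintillation read-out, in cell-free extract from LnCAP, measured 20 h after dosing. Screened first in duplicate at 25 uM, then concentration series for actives; activity fitted against DMSO.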

Test [3] addresses chimpanzee Androgen Receptor (AR), AR (gene 747460) (UniProt O97775). The test can be described thus: NVS_NR_cAR: NovaScreen (NVS) Nuclear Receptor Binding Assay for chimpanzee Androgen Receptor (AR) (AID 2283346).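 Further: radioligand displacement from AR measured by scintillation counting in a cell-free assay.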 The gist of the method:
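Cell-free competition binding with insect-cell (Sf9/Sf21) extracted chimpanzee AR; scintillation signal from lysate at 72 h. Screened in duplicate at 25 uM, then concentration-response for actives; fitting relative to DMSO.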

Test [4] has as its target guinea pig Opioid, Kappa 1 Receptor (OpiateK), OPRK1 (gene 100135587) (UniProt P41144). The test can be described thus: NVS_GPCR_gOpiateK: NovaScreen (NVS) G Protein-Coupled Receptor Assay for guinea pig Opioid, Kappa 1 Receptor (OpiateK) (AID 2283252).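 Further: active means reduced radioligand binding relative to DMSO.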 Put shortly:
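Radioligand binding to kappa opioid receptor in guinea pig cerebellar membranes, read by filtration and scintillation at 2 h. Compounds first tested in duplicate at 25 uM, then actives in concentration series; signal loss fitted against DMSO.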

The target of test [5] is D(1A) dopamine receptor (Homo sapiens) (UniProt P21728). The experiment in a line: NVS_GPCR_hDRD1: NovaScreen (NVS) G Protein-Coupled Receptor Assay for human Dopamine Receptor D1 (DRD1) (AID 2283269). The gist of the method:
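Cell-free competition with radioligand, filter-trapped and scintillation-counted 1 h post-dose, using HEK293-derived human D1 preparation. Duplicate single-point testing at 25 uM first, then concentration series for actives; DMSO served as baseline, loss-of-signal scored.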

Test [6] deals with Muscarinic acetylcholine receptor M2 (Homo sapiens) (UniProt P08172). The experiment in a line: NVS_GPCR_hM2: NovaScreen (NVS) G Protein-Coupled Receptor Assay for human Muscarinic, M2 Receptor (AID 2283273). Put shortly: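 CHO-expressed human M2 receptor preparation, competitive displacement of a radioligand read by filter-based scintillation counting after 1 h. Single 25 uM duplicate screen, then concentration-response follow-up of actives; DMSO baseline.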

Test [7] addresses human Thromboxane A2 Receptor (TXA2), TBXA2R (gene 6915) (UniProt P21731). The test can be described thus: NVS_GPCR_hTXA2: NovaScreen (NVS) G Protein-Coupled Receptor Assay for human Thromboxane A2 Receptor (TXA2) (AID 2283282).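 Further: actives reduce bound radioligand signal relative to DMSO baseline.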 The gist of the method: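 Human platelet membranes tested for radioligand displacement by filtration and scintillation counting 1 h post-dose. Screened in duplicate at 25 uM; activity fitted as signal loss relative to DMSO.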

In test [8] the target is human Opioid Receptor Mu (Opiate Mu), OPRM1 (gene 4988) (UniProt P35372). The test can be described thus: NVS_GPCR_hOpiate_mu: NovaScreen (NVS) G Protein-Coupled Receptor Assay for human Opioid Receptor Mu (Opiate Mu) (AID 2283290).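 Further: hits lower bound tracer signal versus DMSO meaning displacement of the ligand.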 The gist of the method:
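Primary screen in duplicate at 25 uM, with actives followed in concentration series. CHO-derived receptor membranes, cell-free; bound radioligand read by scintillation counting after filtration at 2.5 h, decrease scored against DMSO.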

In test [9] the target is rat Adrenergic Receptor, Alpha 2 (Adra2), Non-selective Binding, Adra2a (gene 25083) (UniProt P22909). The test can be described thus: NVS_GPCR_rAdra2_NonSelective: NovaScreen (NVS) G Protein-Coupled Receptor Assay for rat Adrenergic Receptor, Alpha 2 (Adra2), Non-selective Binding (AID 2283299). Put shortly: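 Filter-based scintillation counting of radioligand binding to rat cortical membrane receptors, measured 1.25 hours post-dosing; loss of signal versus DMSO indicates displacement. Initial single-concentration duplicate at 25 uM, then concentration series.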

The target of test [10] is rat Neonicotinoid receptor (NNR), Chrna7 (gene 25302) (UniProt Q05941). The test can be described thus: NVS_LGIC_rNNR_BungSens: NovaScreen (NVS) Ligand-Gated Ion Channel Assay for rat Neonicotinoid receptor (NNR) (AID 2283315). Put shortly:
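Rat cortical membrane preparation incubated 2.5 h with tritiated or iodinated radioligand and test chemical. Bound radioactivity was filtered and counted by scintillation, and displacement was analysed against DMSO.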

Test [11] can be described thus: NVS_IC_rCaBTZCHL: NovaScreen (NVS) Ion Channel Assay for Calcium Channel, Type L, Benzothiazepine Site (CaBTZCHL) (AID 2283337). The gist of the method:
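Rat cortical membrane preparation, cell-free. Radioligand displaced by test chemical; 1.5 h incubation; filtration, scintillation count. DMSO = negative control/baseline. Primary: duplicate, 25 uM; secondary: concentration series.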

For test [12], the target named is rat Peripheral-type Benzodiazepine Receptor (PBR), Tspo (gene 24230) (UniProt P16257). The experiment in a line: NVS_MP_rPBR: NovaScreen (NVS) Membrane Protein Assay for rat Peripheral-type Benzodiazepine Receptor (PBR) (AID 2283335). The gist of the method:
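Single-concentration duplicate screening at 25 uM preceded concentration-series retesting of actives. Binding of a specific radioligand to rat kidney membrane PBR was read by filtration radiodetection after 1 h, with plate-wise positive and negative controls.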

Test [13] concerns the target human Adenosine A2a Receptor (AdoRA2a), ADORA2A (gene 135) (UniProt P29274). The experiment in a line: NVS_GPCR_hAdoRA2a: NovaScreen (NVS) G Protein-Coupled Receptor Assay for human Adenosine A2a Receptor (AdoRA2a) (AID 2283256). The gist of the method: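 HEK293-derived receptor preparation, radioligand displacement, 1.5 h, filtration + scintillation read. Loss of bound signal scored vs DMSO. Single-point 25 uM in duplicate first, then concentration-response for actives.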

The target of test [14] is human Neurokinin, NK2 Receptor, TACR2 (gene 6865) (UniProt P21452). The experiment in a line: NVS_GPCR_hNK2: NovaScreen (NVS) G Protein-Coupled Receptor Assay for human Neurokinin, NK2 Receptor (AID 2283278).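 Further: actives reduce bound radioligand signal relative to DMSO baseline.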 The gist of the method:
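Cell-free radioligand binding using receptor protein extracted from CHO cells; readings taken 4 hours after chemical dosing by filter-based scintillation counting. Primary screen ran single concentration (25 uM) in duplicate; actives followed up in concentration series, loss-of-signal versus DMSO baseline.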

Test [15] addresses rat Thyrotropin Releasing Hormone Receptor (TRH), Trhr (gene 25570) (UniProt Q01717). The test can be described thus: NVS_GPCR_rTRH: NovaScreen (NVS) G Protein-Coupled Receptor Assay for rat Thyrotropin Releasing Hormone Receptor (TRH) (AID 2283329).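 Further: hit means lower bound tracer signal versus DMSO baseline.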 Put shortly: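 Competitive radioligand binding on rat forebrain membrane preparations, with filtration and scintillation readout after 4 h. Primary testing in duplicate at 25 uM; actives confirmed in concentration-response. DMSO defined baseline.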

Test [16] has as its target bovine Estrogen Receptor (ER), ESR1 (gene 407238) (UniProt P49884). The test can be described thus: NVS_NR_bER: NovaScreen (NVS) Nuclear Receptor Binding Assay for bovine Estrogen Receptor (ER) (AID 2283345).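 Further: actives lower the bound radioligand count which means they displace the ER ligand.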 Put shortly: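 Displacement of a radioligand from estrogen receptor in bovine uterine membrane preparations; scintillation signal taken at 18 hours, DMSO as baseline. Single-concentration duplicates (25 uM) preceded concentration-response follow-up of actives.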

Inconclusive results are not listed. Calls of active or inactive are those of the source. How the source made its calls: active means hit-call score of the fitted dose curve at least 0.9, where 1 is the maximum; inconclusive means response in the unintended direction; inactive means score below 0.9.

human Thromboxane A2 Receptor (TXA2), TBXA2R (gene 6915), sequence (P21731 whole entry, looked up): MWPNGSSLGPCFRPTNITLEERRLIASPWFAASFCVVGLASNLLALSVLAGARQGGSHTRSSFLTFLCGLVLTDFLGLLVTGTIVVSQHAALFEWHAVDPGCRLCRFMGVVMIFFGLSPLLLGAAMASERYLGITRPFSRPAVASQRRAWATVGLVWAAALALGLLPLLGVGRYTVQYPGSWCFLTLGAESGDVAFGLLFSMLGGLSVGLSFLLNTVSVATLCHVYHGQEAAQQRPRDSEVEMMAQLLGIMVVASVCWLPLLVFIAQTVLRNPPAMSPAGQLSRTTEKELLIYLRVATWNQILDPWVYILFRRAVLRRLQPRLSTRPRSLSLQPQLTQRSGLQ
bovine Estrogen Receptor (ER), ESR1 (gene 407238), sequence (P49884 whole entry, looked up): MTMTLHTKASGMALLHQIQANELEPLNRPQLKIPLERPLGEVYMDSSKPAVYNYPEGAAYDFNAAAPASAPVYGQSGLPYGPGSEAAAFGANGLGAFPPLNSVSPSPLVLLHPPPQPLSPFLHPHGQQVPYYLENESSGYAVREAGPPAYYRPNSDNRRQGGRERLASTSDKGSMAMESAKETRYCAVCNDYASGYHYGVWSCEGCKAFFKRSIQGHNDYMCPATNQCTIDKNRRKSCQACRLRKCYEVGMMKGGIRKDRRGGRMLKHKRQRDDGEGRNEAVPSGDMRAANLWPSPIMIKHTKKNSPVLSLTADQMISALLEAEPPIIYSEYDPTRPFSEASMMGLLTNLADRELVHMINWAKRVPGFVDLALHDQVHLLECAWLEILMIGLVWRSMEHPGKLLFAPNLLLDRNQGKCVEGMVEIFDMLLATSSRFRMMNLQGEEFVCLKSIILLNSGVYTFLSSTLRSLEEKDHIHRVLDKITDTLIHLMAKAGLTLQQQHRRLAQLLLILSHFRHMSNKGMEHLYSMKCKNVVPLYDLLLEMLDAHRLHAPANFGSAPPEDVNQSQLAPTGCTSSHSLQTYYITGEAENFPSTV
human Androgen Receptor (AR), AR (gene 367), sequence (P10275 whole entry, looked up): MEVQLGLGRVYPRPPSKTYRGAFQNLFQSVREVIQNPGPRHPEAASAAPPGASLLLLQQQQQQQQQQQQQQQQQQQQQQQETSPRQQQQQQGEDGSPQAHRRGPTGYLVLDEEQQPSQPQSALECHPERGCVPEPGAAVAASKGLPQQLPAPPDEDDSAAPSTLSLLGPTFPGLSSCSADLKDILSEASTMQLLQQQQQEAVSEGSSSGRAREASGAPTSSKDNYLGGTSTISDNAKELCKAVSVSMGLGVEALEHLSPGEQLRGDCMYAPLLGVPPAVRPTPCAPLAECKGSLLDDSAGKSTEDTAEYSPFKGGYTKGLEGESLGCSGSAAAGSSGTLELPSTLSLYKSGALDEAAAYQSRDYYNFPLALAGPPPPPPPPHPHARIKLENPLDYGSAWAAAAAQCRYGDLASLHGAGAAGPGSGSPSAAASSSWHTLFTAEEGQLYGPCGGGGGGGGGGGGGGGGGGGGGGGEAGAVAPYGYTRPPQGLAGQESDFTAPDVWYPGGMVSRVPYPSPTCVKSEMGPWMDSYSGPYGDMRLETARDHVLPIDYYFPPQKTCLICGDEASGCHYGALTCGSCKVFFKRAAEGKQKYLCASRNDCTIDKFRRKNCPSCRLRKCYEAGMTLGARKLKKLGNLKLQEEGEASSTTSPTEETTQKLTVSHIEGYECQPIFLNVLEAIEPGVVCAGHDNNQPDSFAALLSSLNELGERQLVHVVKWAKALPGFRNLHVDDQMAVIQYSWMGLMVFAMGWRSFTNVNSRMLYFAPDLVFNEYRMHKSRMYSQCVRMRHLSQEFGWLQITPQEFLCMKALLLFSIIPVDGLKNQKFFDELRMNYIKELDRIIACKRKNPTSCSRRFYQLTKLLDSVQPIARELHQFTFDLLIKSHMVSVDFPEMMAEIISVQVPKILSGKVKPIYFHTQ
human Opioid Receptor Mu (Opiate Mu), OPRM1 (gene 4988), sequence (P35372 whole entry, looked up): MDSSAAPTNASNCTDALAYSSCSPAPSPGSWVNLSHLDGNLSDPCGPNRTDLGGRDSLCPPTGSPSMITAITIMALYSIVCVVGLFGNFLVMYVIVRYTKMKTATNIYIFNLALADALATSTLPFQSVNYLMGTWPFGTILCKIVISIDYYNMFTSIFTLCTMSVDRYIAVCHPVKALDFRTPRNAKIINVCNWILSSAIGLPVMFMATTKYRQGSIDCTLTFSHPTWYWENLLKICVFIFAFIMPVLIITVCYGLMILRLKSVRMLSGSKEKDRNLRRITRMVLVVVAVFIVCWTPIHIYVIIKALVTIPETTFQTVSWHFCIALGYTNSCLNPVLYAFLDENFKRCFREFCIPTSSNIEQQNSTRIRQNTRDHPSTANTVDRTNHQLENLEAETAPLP
rat Neonicotinoid receptor (NNR), Chrna7 (gene 25302), sequence (Q05941 whole entry, looked up): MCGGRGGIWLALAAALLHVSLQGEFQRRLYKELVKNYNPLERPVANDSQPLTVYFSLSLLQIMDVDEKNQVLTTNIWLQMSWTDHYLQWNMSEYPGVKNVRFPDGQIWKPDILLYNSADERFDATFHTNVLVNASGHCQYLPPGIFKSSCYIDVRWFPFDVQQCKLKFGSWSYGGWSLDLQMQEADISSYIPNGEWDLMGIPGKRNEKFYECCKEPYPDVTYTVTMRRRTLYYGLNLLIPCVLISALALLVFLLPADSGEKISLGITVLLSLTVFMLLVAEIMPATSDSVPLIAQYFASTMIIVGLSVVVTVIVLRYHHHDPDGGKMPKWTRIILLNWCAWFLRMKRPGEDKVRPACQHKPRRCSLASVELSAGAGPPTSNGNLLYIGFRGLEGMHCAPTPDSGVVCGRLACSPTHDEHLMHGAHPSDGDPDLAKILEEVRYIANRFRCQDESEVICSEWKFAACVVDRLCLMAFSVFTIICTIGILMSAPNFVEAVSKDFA
chimpanzee Androgen Receptor (AR), AR (gene 747460), sequence (O97775 whole entry, looked up): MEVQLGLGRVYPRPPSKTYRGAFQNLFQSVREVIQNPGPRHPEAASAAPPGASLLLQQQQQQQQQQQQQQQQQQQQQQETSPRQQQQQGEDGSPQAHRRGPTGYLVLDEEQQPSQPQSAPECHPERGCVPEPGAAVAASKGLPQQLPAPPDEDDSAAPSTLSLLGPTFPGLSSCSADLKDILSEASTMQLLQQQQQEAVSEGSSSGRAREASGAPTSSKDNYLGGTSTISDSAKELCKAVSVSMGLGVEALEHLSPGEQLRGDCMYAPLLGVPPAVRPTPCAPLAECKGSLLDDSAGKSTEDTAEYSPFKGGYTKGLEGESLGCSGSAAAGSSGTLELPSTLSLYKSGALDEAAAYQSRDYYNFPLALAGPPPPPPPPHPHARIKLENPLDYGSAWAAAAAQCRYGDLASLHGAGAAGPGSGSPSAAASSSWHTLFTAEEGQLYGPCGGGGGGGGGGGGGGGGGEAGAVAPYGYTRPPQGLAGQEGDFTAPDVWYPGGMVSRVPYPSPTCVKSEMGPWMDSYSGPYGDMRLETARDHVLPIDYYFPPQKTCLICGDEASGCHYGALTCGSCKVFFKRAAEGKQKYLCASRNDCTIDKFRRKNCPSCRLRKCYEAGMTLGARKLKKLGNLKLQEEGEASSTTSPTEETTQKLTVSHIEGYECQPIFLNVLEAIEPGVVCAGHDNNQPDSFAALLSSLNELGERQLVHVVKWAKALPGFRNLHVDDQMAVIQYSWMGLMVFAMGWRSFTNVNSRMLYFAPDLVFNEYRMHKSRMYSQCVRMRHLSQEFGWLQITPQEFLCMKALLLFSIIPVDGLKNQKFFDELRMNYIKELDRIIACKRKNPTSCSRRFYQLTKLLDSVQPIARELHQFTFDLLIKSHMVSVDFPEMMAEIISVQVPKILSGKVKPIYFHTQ
rat Thyrotropin Releasing Hormone Receptor (TRH), Trhr (gene 25570), sequence (Q01717 whole entry, looked up): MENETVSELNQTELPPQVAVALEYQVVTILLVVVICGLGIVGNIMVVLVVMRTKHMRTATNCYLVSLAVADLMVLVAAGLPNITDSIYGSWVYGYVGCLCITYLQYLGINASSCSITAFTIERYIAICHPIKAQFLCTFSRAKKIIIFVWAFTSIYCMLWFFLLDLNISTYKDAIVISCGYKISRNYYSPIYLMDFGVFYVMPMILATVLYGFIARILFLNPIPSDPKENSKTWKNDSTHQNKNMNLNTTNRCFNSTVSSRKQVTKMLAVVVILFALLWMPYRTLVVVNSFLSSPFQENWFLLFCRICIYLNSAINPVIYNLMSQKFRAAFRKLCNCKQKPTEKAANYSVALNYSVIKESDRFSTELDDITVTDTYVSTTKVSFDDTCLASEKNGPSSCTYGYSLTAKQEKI
rat Peripheral-type Benzodiazepine Receptor (PBR), Tspo (gene 24230), sequence (P16257 whole entry, looked up): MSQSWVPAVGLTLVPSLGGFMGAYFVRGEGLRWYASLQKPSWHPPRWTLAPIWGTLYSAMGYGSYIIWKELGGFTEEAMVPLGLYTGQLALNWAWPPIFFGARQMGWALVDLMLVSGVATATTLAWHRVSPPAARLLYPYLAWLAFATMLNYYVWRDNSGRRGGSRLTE
D(1A) dopamine receptor (Homo sapiens), sequence (P21728 whole entry, looked up): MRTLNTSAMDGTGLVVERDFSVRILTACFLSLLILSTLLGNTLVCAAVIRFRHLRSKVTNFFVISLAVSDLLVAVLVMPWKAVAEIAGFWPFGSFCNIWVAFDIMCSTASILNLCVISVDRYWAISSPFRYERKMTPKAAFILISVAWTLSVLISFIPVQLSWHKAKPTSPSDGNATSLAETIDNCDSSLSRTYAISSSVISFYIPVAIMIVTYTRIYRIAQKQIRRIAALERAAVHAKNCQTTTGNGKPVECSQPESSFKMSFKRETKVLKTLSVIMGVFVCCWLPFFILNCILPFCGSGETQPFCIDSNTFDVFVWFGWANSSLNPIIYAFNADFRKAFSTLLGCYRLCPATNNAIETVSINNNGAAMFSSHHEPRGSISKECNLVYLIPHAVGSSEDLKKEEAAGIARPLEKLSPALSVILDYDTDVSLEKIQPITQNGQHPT

Regarding `O=C1c2ccccc2C(=O)c2c(Cl)cccc21`, the AC50 in [1] is 13.3 µM (active); in test [2] it was 2.06 µM (active); in test [3] it was 0.93 µM (active). Consider `c1ccc(C[P+](c2ccccc2)(c2ccccc2)c2ccccc2)cc1`, for which the AC50 was 1.98 µM (active) in test [4]; 1.22 µM (active) in test [6]; 1.09 µM (active) in test [8]; 17.8 µM (active) in [9]; 25 µM (active) in test [10]; 4.8 µM (active) in test [11]. Besides, the compound was classed as inactive in test [5] and in [7].

Regarding `CCN(CC)c1ccc(C=O)cc1`, in [7], the AC50 is 4.65 µM (active). The call in test [8] and in test [12] was inactive. Turning to `CCOC(C=C(C)CCC=C(C)C)OCC`, the compound was called inactive in [13] and in [7].

Take `O=C1OC(=O)c2ccc3c4c(ccc1c24)C(=O)OC3=O`: the outcome in [14] was inactive.

`Oc1ccc2c(c1)CCC2`: the outcome in test [5] and in test [7] was inactive. With `CCCCOC(=O)C(C)O` (stereo unspecified), the call in [15] was inactive. For `CC(=O)CCC(C)C`, the result in test [3] was inactive. Turning to `CCN(CC)c1ccc2c(c1)Oc1cc(N(CC)CC)ccc1C21OC(=O)c2ccccc21`, the result in test [7] was inactive. In addition, the AC50 in [10] was 3.48 µM (active). On to `Cc1cccc(C)n1`, for which, in test [8], the compound was called inactive. As to `Cc1cc(O)c(C(C)(C)C)cc1C(C)(C)C`, in [16], the outcome was inactive. `O=c1cccc[nH]1`: the compound was classed as inactive in test [10]. For the compound `CCC(Cc1c(I)cc(I)c(N)c1I)C(=O)O` (stereo unspecified), the compound was called inactive in test [15] and in test [16]. `Cc1ccc([N+](=O)[O-])c(C)c1`: the result in test [15] was inactive. Consider `CCCCOC(=O)[C@H](C)O`, for which the result in test [15] was inactive. Turning to `CCN=c1cc2oc3cc(NCC)c(C)cc3c(-c3ccccc3C(=O)OCC)c-2cc1C`, in test [15], the result was inactive. Besides, the AC50 was 5.08 µM (active) in test [12] and 8.97 µM (active) in test [16]. Turning to `CC(C)(C)C(=O)C1C(=O)c2ccccc2C1=O`, the result in test [16] was inactive. As to `O=C(c1ccccc1)c1ccc(Cl)cc1`, the AC50 in test [12] is 12.6 µM (active).

In the case of `CC(C)(C)c1cc(Cc2cc(C(C)(C)C)c(O)c(C(C)(C)C)c2)cc(C(C)(C)C)c1O`, the call in [15] was inactive. Turning to `CCCCCCCCCc1ccc(OCCO)cc1`, the compound was classed as inactive in test [16]. Turning to `CCCCCCCC/C=C\CCCCCCCC(=O)OCC(O)CO` (stereo unspecified), the outcome in [15] and in test [3] was inactive. As to `CCCCCCCCCCCCC[N+](C)(C)Cc1ccccc1`, the compound was called inactive in [16]. With `COCCOCCC[Si](C)(O[Si](C)(C)C)O[Si](C)(C)C`, the result in [15] was inactive.

Turning to `C#CC(O)CCC` (stereo unspecified), the half-maximal activity concentration (AC50) in test [8] is 5.3 µM (active). The call in [2] and in test [3] was inactive. As for `CCCCCCCC/C=C\CCCCCCCC(=O)N(C)CC(=O)O`, the outcome in test [12] and in [16] was inactive. Consider `CCN=C1C=CC(=C(c2ccc(N(CC)CC)cc2)c2ccc(N(CC)CC)cc2)c2ccccc21`, for which, in test [15], the outcome was inactive. Besides, the results for the AC50 in test [12] and in test [3] were 0.185 µM (active) and 3.61 µM (active), respectively. As for `O=C1c2c(O)ccc(Nc3ccc(CCO)cc3)c2C(=O)c2c([N+](=O)[O-])ccc(O)c21`, the call in [7] and in test [3] was inactive. Besides, the values for the AC50 in test [2] and in test [12] were 13.8 µM (active) and 2.38 µM (active), respectively. As for `CC(C)Nc1ccc(NC(C)C)c2c1C(=O)c1ccccc1C2=O`, the AC50 in test [12] was 0.666 µM (active). Regarding `CCc1cc(Cc2cc(CC)c(N)c(CC)c2)cc(CC)c1N`, the concentration at half-maximal activity (AC50) in test [12] was 6.66 µM (active). Further, the outcome in test [16] was inactive.

As usually defined, the AC50 is the concentration giving half of the maximal activity seen.

Values taken from PubChem BioAssay (EPA / NIEHS).
